For orientation: AC50 means the midpoint of the concentration-response curve, whichever way the signal moves.

Values joined by “and” are separate entries in the source; they are usually repeats but may differ in a detail not shown here. Equal values may be shown once. Active and inactive are the calls of the source. Rule for the calls: active = hit-call score of the fitted dose curve at least 0.9, where 1 is the maximum; inactive = score below 0.9.

The nature of the experiment: BSK_hDFCGF_SRB: Viability Assessment in the BioMAP Diversity Plus: hDFCGF Assay (AID 2283061). Particulars: primary human foreskin fibroblasts. Here is the method:
BSK_hDFCGF is a cell-based, multiplexed-readout assay that uses foreskin fibroblast, a human skin primary cell, with measurements taken at 24 hours after chemical dosing in a 96-well plate.BSK_hDFCGF_SRB is an assay component measured in the BSK_hDFCGF assay. It measures 0.1% sulforhodamine related to cell death using Sulforhodamine staining technology.Data from the assay component BSK_hDFCGF_SRB was analyzed into 1 assay endpoint. This assay endpoint, BSK_hDFCGF_SRB, was analyzed with bidirectional fitting relative to DMSO as the negative control and baseline of activity. Using a type of viability reporter, gain or loss-of-signal activity can be used to understand changes in the signaling. Furthermore, this assay endpoint can be referred to as a primary readout, because this assay has produced multiple assay endpoints where this one serves a signaling function. To generalize the intended target to other relatable targets, this assay endpoint is annotated to the cell morphology intended target family, where the subfamily is cell conformation.
The levels of cell surface (or secreted, indicated by the prefix "s") biomarker endpoints were measured by ELISA. Overt cytotoxicity to cells in confluent adherent cultures (all systems other than the BT system) was assessed by measuring total protein levels using sulforhodamine B (SRB) staining in parallel cultures at the time of biomarker measurements, indicated as SRB endpoints. For proliferation assays for adherent cell types, individual cell types are cultured at sub-confluence and relative cell numbers quantified by SRB staining at time points optimized for each system (48 h: 3C and CASM3C systems; 72 h: BT and HDF3CGF systems; 96 h: SAg system). SRB was performed by staining cells with 0.1% SRB after fixation with 10% TCA and reading wells at 560 nm.Viability and proliferation of PBMC (T cells) was quantified by Alamar Blue reduction for the SAg and BT systems. For PBMC viability (referred to as PBMC Cytotoxicity within the assay endpoint names), cells were plated (75,000/well in a 96-well plate) and then chemical samples added for 1 h before addition of activators, SEB and TSST-1 (20 ng/mL final concentration each). Cells were incubated for 90 h. Then, Alamar Blue (20 uL/well) (Invitrogen, Cat DAL1100) was added for 6 h, and the plates were read with a fluorescence microplate reader at 546/580 nm (excitation/emission). For PBMC proliferation, cells were plated and activated as above but incubated for only 16 h prior to addition of Alamar Blue. Plates were read after 6 h.
`O=c1[nH]c(=O)[nH]c(=O)[nH]1`: the outcome was inactive.

Regarding `CCCCCCCCC(=O)NCc1ccc(O)c(OC)c1`, the result was inactive.

`CCC(C)(C)c1ccc(O)c(C(C)(C)CC)c1`: the AC50 was 11.3 µM (active).

For `CCCCC(CC)CO[N+](=O)[O-]` (stereo not given), the result was inactive.

Consider `CC(C)(OO)c1ccccc1`, for which the AC50 was 34.8 µM (active).

In the case of `Nc1ncc([N+](=O)[O-])s1`, the result was inactive.

With `CCN1CCC2(CC1)COc1cc3c(cc12)N(C(=O)c1ccc(-c2ccc(-c4nnc(C)o4)cc2C)cc1)CC3`, the AC50 was 6.07 µM (active).

As to `Cn1sc(Cl)cc1=O`, the AC50 is 30.5 µM (active).

As to `COC[C@H](C)N(C(=O)CCl)c1c(C)csc1C`, the outcome was inactive.

Consider `CC12CC1(C)C(=O)N(c1cc(Cl)cc(Cl)c1)C2=O` (stereo not given), for which the outcome was inactive.

Take `OCc1ccco1`: the result was inactive.

In the case of `O=C(O)C(F)(F)C(F)(F)C(F)(F)C(F)(F)C(F)(F)C(F)(F)C(F)(F)C(F)(F)C(F)(F)C(F)(F)F`, the AC50 is 9.04 µM (active) and 5.23 µM (active) and 5.22 µM (active).

On to `NC(=O)O`, for which the outcome was inactive.

For the compound `O=C1C2(Cl)C3(Cl)C4(Cl)C(Cl)(Cl)C5(Cl)C3(Cl)C1(Cl)C5(Cl)C24Cl` (stereo not given), the AC50 was 16.4 µM (active).

Regarding `O=C(O)CCC(F)(C(F)(F)F)C(F)(F)F`, the result was inactive.

`CC(=O)C(Cl)C(=O)N(C)C` (stereo not given): the result was inactive.

As to `COC(=O)Cc1ccccc1`, the outcome was inactive.

On to `O=C(O)C(Cl)(Cl)Cl`, for which the result was inactive.

Regarding `CC(C)(C)c1cc(O)ccc1O`, the AC50 is 4.07 µM (active).

Regarding `CC(C)CCCCCCOC(=O)c1ccccc1C(=O)OCCCCCCC(C)C`, the result was inactive.

In the case of `CC(C)(c1ccccc1)c1ccc(O)c(C(C)(C)c2ccccc2)c1`, the AC50 is 3.57 µM (active).

Take `O=C(OC1CCCCC1)c1ccccc1C(=O)OC1CCCCC1`: the AC50 was 9.82 µM (active).

`NC(=S)Nc1ccccc1`: the result was inactive.

On to `O=C(O)C(F)(F)C(F)(F)C(F)(F)C(F)(F)C(F)(F)C(F)(F)F`, for which the outcome was inactive.

As to `CC(C)c1ccc(CO)cc1`, the outcome was inactive.

With `C(=NC1CCCCC1)=NC1CCCCC1`, the AC50 was 13.8 µM (active).

For the compound `CC(C)(C)CC(C)(C)c1ccc(O)cc1`, the AC50 is 9.59 µM (active).

As for `COP(=S)(OC)Oc1cc(Cl)c(Cl)cc1Cl`, the outcome was inactive.

For `CC(=O)OC(c1ccccc1)C(Cl)(Cl)Cl` (stereo not given), the outcome was inactive.

In the case of `O=[N+]([O-])c1ccc2c3c(cccc13)CC2`, the outcome was inactive.

On to `ClC(Cl)=C(Cl)C(Cl)=C(Cl)Cl`, for which the result was inactive.

For `COP(=S)(OC)Oc1c(Cl)cc(C)cc1Cl`, the result was inactive.

Take `O=C(Nc1ccc2[nH]ccc2c1)c1cc2cc(F)ccc2n1Cc1cccc(F)c1`: the AC50 was 3.36 µM (active).

For the compound `CCOP(=S)(OCC)Oc1ccc(S(C)=O)cc1` (stereo not given), the outcome was inactive.

As for `O=S(=O)(c1ccc(Cl)cc1)c1ccc(Cl)cc1`, the outcome was inactive.

In the case of `COC(=O)c1sccc1S(=O)(=O)NC(=O)Nc1nc(C)nc(OC)n1`, the outcome was inactive.

With `CCOP(=S)(OCC)Oc1nc(Cl)c(Cl)cc1Cl`, the result was inactive.

As to `COP(=S)(OC)Oc1ccc(Sc2ccc(OP(=S)(OC)OC)cc2)cc1`, the result was inactive.

Take `C=CC(=O)OCCCCCC(C)C`: the outcome was inactive.

Take `ClC1=C(Cl)[C@]2(Cl)[C@H]3[C@H]([C@H]4C=C[C@H]3C4)[C@@]1(Cl)C2(Cl)Cl`: the result was inactive.

The values are drawn from PubChem BioAssay (EPA / NIEHS).
